Results published in PubChem BioAssay (Tox21).
Results filed as inconclusive are left out. A call without a number means that no potency is given here. Activity calls are given as the source filed them. Unless noted, calls follow the shape of the dose curve; as a rule, active = well fitted curve in the direction sought with a large enough effect in the repeat runs; inconclusive = weak or mixed curves; inactive = no such curve, though single readings can be large; an effect the other way counts as inactive or inconclusive.

Key:
[1] = qHTS assay for small molecule agonists of the p53 signaling pathway (AID 651631; calls by dose curve; also: nearly all actives have a fitted effect of over 15% in size; also: potency is read from the fitted curve at half-maximal effect); conditions: HCT-116 p53RE-bla reporter, beta-lactamase FRET ratio, 16 h; series mostly up to 73.3 µM
Procedure, shortened: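 Quantitative high-throughput format: 4,000 p53RE-bla HCT-116 cells/well, 5 h pre-incubation, 16 h compound exposure at 37 °C, 2 h room-temperature substrate step, fluorescence intensity measured.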

[2] = qHTS assay for small molecules that induce genotoxicity in human embryonic kidney cells expressing luciferase-tagged ATAD5 (AID 651632); conditions: HEK293T ATAD5-luciferase induction, 16 h; series mostly up to 83.3 µM; also: nearly all actives have a fitted effect of over 15% in size; also: potency is read from the fitted curve at half-maximal effect
Procedure, shortened: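 Quantitative HTS in HEK293T expressing luciferase-tagged ATAD5, whose levels rise upon DNA damage. Exposure ran 16 hr at 37C and 5% CO2, with luminescence read 30 min after Amplite addition at room temperature.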

[3] = qHTS assay for small molecule agonists of the p53 signaling pathway - cell viability (AID 651633; calls by dose curve; also: nearly all actives have a fitted effect of over 30% in size; also: potency is read from the fitted curve at half-maximal effect); conditions: p53RE-bla HCT-116 viability, ATP luminescence, 16 h; series mostly up to 83.3 µM
Procedure, shortened: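 Viability counter-read: CellTiter-Glo luminescence (30 min, room temperature) in the same p53RE-bla plates. These plates had been exposed to compounds for 16 h at 37 C.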

[4] = qHTS assay for small molecules that induce genotoxicity in human embryonic kidney cells expressing luciferase-tagged ATAD5 - cell viability (AID 651634; calls by dose curve; also: nearly all actives have a fitted effect of over 25% in size; also: potency is read from the fitted curve at half-maximal effect); conditions: HEK293T ATAD5-luc cells viability, CellTiter-Fluor, 15.5 h; series mostly up to 83.3 µM
Procedure, shortened: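 After 15.5 hr incubation with compound at 37C, 5% CO2, HEK293T ATAD5-luciferase cells received CellTiter-Fluor reagent; fluorescence intensity was quantified following 30 min at 37C.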

[5] = qHTS assay for small molecule disruptors of the mitochondrial membrane potential - cell viability (AID 720634; calls by dose curve;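 also: human HepG2 liver cancer cells; nearly all actives have a fitted effect of over 20% in size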); conditions: HepG2 viability, ATP luminescence (CellTiter-Glo), 1 h; series mostly up to 83.2 µM
Procedure, shortened: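 ATP-based luminescent viability readout (CellTiter-Glo, 30 min, room temperature) in HepG2 cells multiplexed with the m-MPI membrane potential dye; compound exposure lasted 1 hr at 37 C.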

[6] = qHTS assay to test for compound auto fluorescence at 590 nm (red) in HepG2 cells (AID 720674); conditions: HepG2 autofluorescence, red 540/590 nm, 1 h; series mostly up to 91.3 µM
Procedure, shortened: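 1 hr compound incubation on HepG2 cells, 37 C, 5% CO2; plate read ex 540 nm / em 590 nm; intensities reported as Rose Bengal sodium equivalents.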

[7] = qHTS assay to test for compound auto fluorescence at 535 nm (green) in HepG2 cells (AID 720675); conditions: green autofluorescence 485/535 nm, 1 h; series mostly up to 91.3 µM
[8] = qHTS assay to test for compound auto fluorescence at 460 nm (blue) in HEK293 cells (AID 720678); conditions: blue autofluorescence 405/460 nm; series mostly up to 91.3 µM
Procedure, shortened: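 HEK293 cells (2,000/well, medium with 10% dialyzed FBS) attached 4-5 hr, then exposed to compound overnight at 37C, 5% CO2. Blue fluorescence read at 405/460 nm, with triamterene as reference fluorophore.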

[9] = qHTS assay to test for compound auto fluorescence at 590 nm (red) in HEK293 cells (AID 720679); conditions: red autofluorescence 540/590 nm; series mostly up to 91.3 µM
Procedure, shortened: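 HEK293 cells (2,000/well, 10% dialyzed FBS) attached 4-5 hr, then dosed with compound or DMSO and incubated overnight at 37C, 5% CO2. Red fluorescence read at 540/590 nm, Rose Bengal sodium as reference fluorophore.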

[10] = qHTS assay to test for compound auto fluorescence at 535 nm (green) in HEK293 cells (AID 720680); conditions: green autofluorescence 485/535 nm; series mostly up to 91.3 µM
[11] = qHTS assay to test for compound auto fluorescence at 460 nm (blue) in HEK293 cell free culture (AID 720681); conditions: cell-free medium, autofluorescence 405/460 nm (blue); series mostly up to 91.3 µM
Procedure, shortened: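 Blue fluorescence (Ex 405/Em 460 nm, triamterene-equivalent) was read immediately after pin transfer of compound or DMSO into medium (DMEM, 10% FBS) without cells.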

[12] = qHTS assay to test for compound auto fluorescence at 535 nm (green) in HEK293 cell free culture (AID 720682); conditions: cell-free medium, green autofluorescence 485/535 nm, active compounds read high; series mostly up to 91.3 µM
Procedure, shortened: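 Measurement is a direct plate read of green fluorescence (485 nm in, 535 nm out) after compound addition to serum-supplemented DMEM lacking cells, with fluorescein used to express intensities.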

[13] = qHTS assay to test for compound auto fluorescence at 590 nm (red) in HEK293 cell free culture (AID 720683); conditions: cell-free medium autofluorescence, Ex540/Em590 red; series mostly up to 91.3 µM
Procedure, shortened: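 Red-channel autofluorescence of compounds in culture medium (DMEM, 10% FBS), no cells, measured at 540/590 nm. Rose Bengal sodium is the reference fluorophore for equivalence.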

[14] = qHTS assay to test for compound auto fluorescence at 590 nm (red) in HepG2 cell free culture (AID 720684); conditions: cell-free medium autofluorescence, red 540/590 nm; series mostly up to 91.3 µM
Procedure, shortened: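 Cell-free; medium MEM + 10% FBS; compound or DMSO added by pintool; read Ex 540/Em 590 nm; Rose Bengal sodium as red reference fluorophore.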

[15] = qHTS assay to test for compound auto fluorescence at 460 nm (blue) in HepG2 cell free culture (AID 720685); conditions: Cell-free culture medium, blue autofluorescence 405/460 nm; series mostly up to 91.3 µM
Procedure, shortened: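 Cell-free plates of MEM plus 10% FBS received 23 nL compound or DMSO vehicle; blue-channel (405/460 nm) intensity scored against triamterene as reference fluorophore.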

[16] = qHTS assay to test for compound auto fluorescence at 535 nm (green) in HepG2 cell free culture (AID 720686); conditions: Cell-free medium, green autofluorescence 485/535 nm; series mostly up to 91.3 µM
[17] = qHTS assay to test for compound auto fluorescence at 460 nm (blue) in HepG2 cells (AID 720687); conditions: autofluorescence 405/460 nm, 1 h; series mostly up to 91.3 µM
Procedure, shortened: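 Blue-channel autofluorescence (Ex/Em 405/460 nm, triamterene-equivalent) was measured after 1 hr compound exposure at 37 C, 5% CO2. Cells were HepG2, plated overnight at 37 C in MEM plus 10% FBS.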

[18] = molecular target: Glucocorticoid receptor (Homo sapiens) (UniProt P04150); experiment: qHTS assay to identify small molecule agonists of the glucocorticoid receptor (GR) signaling pathway (AID 720691; active = well fitted activation curve with a large enough effect in the signal ratio in the repeat runs, not every such curve was filed as active; the % refers to the signal ratio); conditions: GR-bla HeLa, beta-lactamase reporter ratio, 18 h; series mostly up to 62.4 µM
Glucocorticoid receptor (Homo sapiens), sequence (P04150 whole entry, looked up): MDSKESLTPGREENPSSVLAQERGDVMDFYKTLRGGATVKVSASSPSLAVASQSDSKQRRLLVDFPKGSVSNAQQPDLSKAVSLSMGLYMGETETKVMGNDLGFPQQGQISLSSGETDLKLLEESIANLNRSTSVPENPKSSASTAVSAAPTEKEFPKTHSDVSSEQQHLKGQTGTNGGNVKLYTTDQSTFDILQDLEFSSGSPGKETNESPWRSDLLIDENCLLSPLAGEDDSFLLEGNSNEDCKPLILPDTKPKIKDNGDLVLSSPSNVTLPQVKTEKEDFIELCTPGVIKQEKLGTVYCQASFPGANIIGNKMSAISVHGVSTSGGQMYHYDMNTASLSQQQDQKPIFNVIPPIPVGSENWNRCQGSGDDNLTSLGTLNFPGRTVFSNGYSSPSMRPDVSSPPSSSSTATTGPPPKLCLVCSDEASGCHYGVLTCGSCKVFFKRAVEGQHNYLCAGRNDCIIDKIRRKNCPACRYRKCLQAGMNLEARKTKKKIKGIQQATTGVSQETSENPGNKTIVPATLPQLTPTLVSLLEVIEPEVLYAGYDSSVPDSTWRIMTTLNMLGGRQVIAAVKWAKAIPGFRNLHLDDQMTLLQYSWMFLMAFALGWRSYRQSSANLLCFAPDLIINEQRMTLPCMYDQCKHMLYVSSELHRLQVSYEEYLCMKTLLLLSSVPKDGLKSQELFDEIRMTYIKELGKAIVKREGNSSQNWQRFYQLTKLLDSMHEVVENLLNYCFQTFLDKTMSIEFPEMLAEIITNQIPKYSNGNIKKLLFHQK
Procedure, shortened: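 Cells: GR-bla HeLa, endogenous GR with stably integrated GRE-beta-lactamase reporter. Treatment 18 h, 37 C, compounds delivered in DMSO. Detection via LiveBLAzer B/G FRET substrate, 2 h RT, fluorescence intensity.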

[19] = molecular target: Glucocorticoid receptor (Homo sapiens) (UniProt P04150); experiment: qHTS assay to identify small molecule antagonists of the glucocorticoid receptor (GR) signaling pathway (AID 720692; active = well fitted inhibition curve with a large enough effect in the signal ratio in the repeat runs, not every such curve was filed as active; the % refers to the signal ratio; also: potency is read from the fitted curve at half-maximal effect); conditions: GR-bla HeLa, beta-lactamase FRET ratio, dexamethasone-stimulated, 18 h; series mostly up to 58.5 µM
Procedure, shortened: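 Quantitative HTS in antagonist format: HeLa cells expressing endogenous GR and a stably integrated GRE-bla reporter, stimulated with 5 nM dexamethasone (final) alongside test compounds for 18 h.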

[20] = qHTS assay for small molecule disruptors of the mitochondrial membrane potential (AID 720635); conditions: HepG2 mitochondrial membrane potential, Mito-MPS dye ratio; series mostly up to 83.2 µM; also: potency is read from the fitted curve at half-maximal effect
Procedure, shortened: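 Mitochondrial membrane potential tracked with Mito-MPS dye, red aggregates (ex 540/em 590 nm) against green monomers (ex 490/em 535 nm). Compound treatment 1 hr at 37C, dye 30 min in HepG2.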

Row | SMILES | Potency [1] | Potency [2] | Potency [3] | Potency [4] | Potency [5] | outcome [6] | outcome [7] | Potency [8] | outcome [9] | outcome [10] | Potency [11] | outcome [12] | outcome [13] | outcome [14] | Potency [15] | outcome [16] | Potency [17] | Potency [18] | Potency [19] | Potency [20]
1 | CCC(OCCCOC)OC(C)=O (stereo not drawn) | inactive | inactive | inactive | inactive | inactive | inactive | inactive | inactive | inactive | inactive | inactive | inactive | inactive | inactive | inactive | inactive | inactive | inactive | inactive | –
2 | CC(=O)OCC[N+](C)(C)C | inactive | inactive | inactive | inactive | inactive | inactive | inactive | inactive | inactive | inactive | inactive | inactive | inactive | inactive | inactive | inactive | – | inactive | inactive | –
3 | CC1CC(C)C(=O)C1=O (stereo not drawn) | inactive | inactive | inactive | inactive | inactive | – | inactive | inactive | inactive | inactive | inactive | inactive | inactive | inactive | inactive | inactive | – | inactive | – | inactive
4 | C[C@@H](O[C@H]1OCCN(Cc2n[nH]c(=O)[nH]2)[C@H]1c1ccc(F)cc1)c1cc(C(F)(F)F)cc(C(F)(F)F)c1 | 29.8 µM (active) | inactive | 23.7 µM (active) | 23.7 µM (active) | inactive | inactive | inactive | inactive | inactive | inactive | inactive | inactive | inactive | inactive | inactive | inactive | inactive | – | – | –
5 | CCOC(=O)c1ccccc1C(=C1C=C(Br)C(=O)C(Br)=C1)c1cc(Br)c(O)c(Br)c1 | 7.24 µM (active) | inactive | 7.24 µM (active) | 40.7 µM (active) | inactive | inactive | inactive | inactive | inactive | inactive | inactive | inactive | inactive | inactive | inactive | inactive | inactive | – | 4.61 µM (active) | 20.4 µM (active)
6 | CCCCCCCCCI | inactive | inactive | inactive | inactive | inactive | inactive | inactive | inactive | inactive | inactive | inactive | inactive | inactive | – | inactive | inactive | inactive | – | inactive | –
7 | CCOC(=O)c1ccc(OCCN2C[C@H](O)[C@@H](O)[C@H](O)[C@H]2CO)cc1 | inactive | inactive | inactive | inactive | inactive | – | inactive | – | inactive | inactive | inactive | inactive | inactive | – | inactive | inactive | inactive | – | – | inactive
8 | CC[C@]1(O)C[C@H]2CN(CCc3c([nH]c4ccccc34)[C@@](C(=O)OC)(c3cc4c(cc3OC)N(C=O)[C@H]3[C@@](O)(C(=O)OC)[C@H](OC(C)=O)[C@]5(CC)C=CCN6CC[C@]43[C@@H]65)C2)C1 | 0.0084 µM (active) | 0.75 µM (active) | inactive | 0.0473 µM (active) | inactive | inactive | inactive | – | inactive | – | inactive | inactive | inactive | inactive | – | inactive | inactive | – | – | 3.76 µM (active)
9 | CC[N+](CC)(CCNC(=O)C(=O)NCC[N+](CC)(CC)Cc1ccccc1Cl)Cc1ccccc1Cl | inactive | inactive | inactive | inactive | inactive | inactive | inactive | inactive | inactive | inactive | inactive | inactive | inactive | inactive | inactive | inactive | inactive | – | – | –
10 | O=c1[nH]c2ccc(Cl)cc2o1 | inactive | inactive | inactive | inactive | inactive | inactive | inactive | inactive | inactive | inactive | inactive | inactive | inactive | inactive | inactive | inactive | inactive | – | – | –
11 | CO[C@]1(NC(=O)CSC(F)F)C(=O)N2C(C(=O)O)=C(CSc3nnnn3CCO)CO[C@H]21 | inactive | inactive | inactive | inactive | inactive | inactive | inactive | inactive | inactive | inactive | inactive | inactive | inactive | inactive | inactive | inactive | inactive | inactive | inactive | inactive
12 | CCC=CC#N | inactive | inactive | inactive | inactive | inactive | inactive | inactive | inactive | inactive | inactive | inactive | inactive | inactive | – | inactive | inactive | inactive | inactive | inactive | –
13 | O=C(O)C[C@H](NC(=O)OCc1ccccc1)C(=O)O | inactive | inactive | inactive | inactive | inactive | inactive | inactive | inactive | inactive | inactive | inactive | inactive | inactive | inactive | inactive | inactive | inactive | – | inactive | inactive
